± gives the standard deviation of the averaged measurements.

Assay [1] concerns Drosophila ezoana antennal basiconic sensillum ab4. The assay is described as follows: odor-evoked OSN spike response (post minus pre-stimulus); higher = stronger neuronal excitation. As to conditions: odor dilution: 10^-4. A digest of the protocol: (§1)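 The response is the change in spike frequency between pre-stimulus and post-stimulus windows, averaged over replicate sensilla. Both windows lasted 1 second, and spikes were counted with Auto Spike software. Single sensillum recordings used a tungsten electrode at the base of antennal basiconic sensilla on restrained adult flies, with up to 3 sensilla per fly, and odorant at 10^−4 in mineral oil or DMSO (10 µl on filter paper) was delivered as a 500 ms pulse into a charcoal-filtered, humidified 1.5 l min^−1 air stream.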

For assay [2], the system named is Drosophila virilis antennal basiconic sensillum AB11. The description is as above. As to conditions: odor dilution: 10^-4. The gist of the method: as §1

For `C[C@H]1CCC[C@@]2(C)CCCC[C@]12O` [geosmin], the “odor-evoked OSN spike response” value in assay [1] is 119 ± 39 spikes/s. For `CCOC(=O)c1ccccc1` [ethyl benzoate], in assay [2], the “odor-evoked OSN spike response” value was determined as 23.1 ± 7.8 spikes/s. With `CC(C)OC(=O)c1ccccc1` [isopropyl benzoate], the “odor-evoked OSN spike response” value in assay [2] was 54 ± 12 spikes/s.

These data come from the supplement of paper PMC10477191.
